Screens (PubChem)
dFosB act – activators of delta FosB homodimer, primary screen, biochemical, fluorescence polarization, TAMRA-CDK5 oligo, single point. Protein FosB (Mus musculus), P13346. purified delta FosB; percent of positive-control signal above neutral wells. activation, % at 25 µM. actives 0.99% (n = 340,000). AID 493131, 2011;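 active = mean activation above about 17%, with every replicate also reaching it, limit read from the data, passing the limit was not always enough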
Target sequence (P13346 whole entry, looked up): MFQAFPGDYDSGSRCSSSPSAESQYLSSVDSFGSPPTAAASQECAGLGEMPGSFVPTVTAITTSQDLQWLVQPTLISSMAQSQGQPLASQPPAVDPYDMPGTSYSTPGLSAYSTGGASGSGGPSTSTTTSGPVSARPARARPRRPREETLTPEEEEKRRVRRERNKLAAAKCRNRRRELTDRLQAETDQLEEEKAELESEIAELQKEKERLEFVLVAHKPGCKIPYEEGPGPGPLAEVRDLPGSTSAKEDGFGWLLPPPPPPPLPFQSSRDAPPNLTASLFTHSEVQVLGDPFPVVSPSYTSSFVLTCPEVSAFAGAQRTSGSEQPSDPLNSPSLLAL
Rpn11 inh – Rpn11 (PSMD14) deubiquitinase inhibitors, primary screen, biochemical, fluorescence polarization, uHTS. 26S proteasome non-ATPase regulatory subunit 14 (Homo sapiens), O00487. human 26S proteasome, Ub4-pepOG fluorescence polarization; 20S core pre-blocked with epoxomicin. inhibition, % at 20 µM. actives 0.59% (n = 360,000). AID 588493, 2011;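 active = inhibition at 20 µM, scaled to each plate's controls, above about 33%, limit read from the data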
TPT1 inh – Candida albicans TPT1 enzyme inhibitors, primary screen, biochemical, fluorescence polarization; tRNA 2'-phosphotransferase TPT1 (Candida albicans SC5314); recombinant caTPT1, FP RNA substrate dephosphorylation; inhibition, % at 5 µM; actives 0.81% (n = 300,000); AID 1962, 2009;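 active = inhibition above the mean of all tested compounds plus 3 SD, set per screening campaign, cut at about 24% in these data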;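 also: plate controls were DMSO alone for no effect and ferristatin control at 100 nM for full effect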
ZTA DNA inh – ZTA (EBV) inhibition in EBNA-1 counter-screen. ZTA-DNA binding, fluorescence polarization. inhibition, % at 11 µM. actives 0.15% (n = 320,000); in the data active = inhibition above about 33%
Target sequence (P03206 whole entry, looked up): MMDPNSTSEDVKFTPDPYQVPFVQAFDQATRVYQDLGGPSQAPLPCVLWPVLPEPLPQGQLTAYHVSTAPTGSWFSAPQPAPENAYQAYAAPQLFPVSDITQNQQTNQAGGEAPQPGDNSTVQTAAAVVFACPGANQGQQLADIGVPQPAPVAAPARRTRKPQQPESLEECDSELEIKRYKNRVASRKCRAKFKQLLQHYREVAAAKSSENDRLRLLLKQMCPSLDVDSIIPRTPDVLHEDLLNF
GRIN3A LBD mod – binders of NR3A ligand-binding domain, primary screen, biophysical, differential scanning fluorimetry, uHTS | actives 2.5% (n = 340,000) | Glutamate receptor ionotropic, NMDA 3A (GRIN3A) ligand-binding domain | NR3A LBD differential scanning fluorimetry, Tm shift; 0% = protein alone, 100% = glycine-bound protein | Tm shift relative to glycine control, % at 25 µM | AID 1259313, 2017;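 active = melting temperature shift of at least 10% of the positive control shift, at one fixed dose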
EBNA-1 inhibitor – EBNA-1 DNA-binding inhibitors, primary screen, biochemical, fluorescence polarization; AID 1950, 2009; actives 0.34% (n = 300,000); inhibition, % at 14.8 µM; in the data active = inhibition above about 28%
The depositor's hits bear a star; . = no result given. A selection: hits, their analogues and other compounds. The true share with any hit is near 4.5%.

SMILES	dFosB act	Rpn11 inh	TPT1 inh	ZTA DNA inh	GRIN3A LBD mod	EBNA-1 inhibitor
NC1CCCCC1N=Cc1c(O)n(CCc2ccc(F)cc2)c(=O)[nH]c1=O (stereo unspecified)	-7.5	8.2	.	.	0.0	.
O=S(=O)(c1ccc(F)cc1)N1CCn2c(nc3ccccc32)C1	1.0	-1.0	-2.5	5.2	14.1*	-10.4
O=C1COc2ccc(C(=O)c3ccccc3C(=O)NCc3ccccc3)cc2N1	-10.9	3.6	-11.6	12.7	-2.9	2.1
O=[N+]([O-])c1cccc(-c2csc(Nc3ccccc3)n2)c1	-12.2	2.6	-2.4	-5.7	30.3*	3.4
O=C1OCCN1C(=O)[C@H]1[C@H](c2ccc(F)cc2)C(c2cccc(Cl)c2)=NN1c1ccccc1	1.3	5.9	.	.	16.1*	.
COc1ccc2cc(/C=N/O)c(Cl)nc2c1	9.9	6.4	-0.6	1.9	0.7	18.6
O=C(NCC1CCCO1)c1nn2c(C(F)(F)F)cc(-c3ccc(Br)o3)nc2c1Br (stereo unspecified)	-16.3	14.2	-1.6	-5.0	2.0	-11.0
O=C1OC(c2cccs2)=N/C1=C\c1ccc(-c2ccccc2Cl)o1	-4.8	87.4*	.	.	-4.2	.
Cc1cc(Cl)ccc1Nc1ncccc1C(N)=O	-10.3	2.2	-3.5	-3.7	151.0*	11.3
Clc1ccc(Nc2ccc(Cl)nn2)cc1	4.2	-7.4	-1.4	2.5	24.3*	12.1
Cc1cccc([C@@H]2[C@@H]3C(=O)N(Cc4ccccc4)C(=O)[C@@H]3[C@]3(C)C(=O)N(c4ccc(C(F)(F)F)cc4)C(=O)N23)c1	1.5	6.4	2.5	11.3	12.7*	7.6
COC(=O)c1sc(NC(=O)c2cccc([N+](=O)[O-])c2)c(C(N)=O)c1C	5.8	-2.9	2.5	-6.2	-7.1	-16.4
CC(=O)Nc1c2c(nn1-c1ccc(Cl)cc1)CSC2	11.6	-1.4	-5.2	8.2	2.7	6.0
CN(C)CCCNC(=S)NCC(c1ccc(Cl)cc1Cl)c1c[nH]c2ccccc12 (stereo unspecified)	6.3	-39.0	-0.6	-11.1	-2.3	3.9
CC(=Cc1ccccc1)C=C1SC(=S)N(CCCC(=O)Nc2ccc(C(=O)O)cc2)C1=O	.	15.9	.	.	.	.
Cc1c(C(=O)N/N=C/c2ccc(Cl)cc2)[nH]c2ccc(Cl)cc12	13.5	-12.9	14.4	-3.2	25.8*	6.0
CCOc1ccc(C(=O)N/N=C/c2ccc(SC)cc2)cc1	-2.8	-4.2	-2.9	-0.1	0.5	17.2
CCn1c(SCC(=O)Nc2ccc(OC)c(S(=O)(=O)N3CCCCC3)c2)nnc1C1CC1	-9.0	-0.2	.	.	1.8	.
CCc1ccc(NC(=O)COc2ccc(/C=C(/C#N)c3nc4ccccc4[nH]3)cc2OC)cc1	-1.8	3.4	-3.2	26.7	30.0*	-27.4
CCCOc1ccc(CC(=O)NNC(=S)Nc2ccccc2)cc1Br	11.4	5.8	3.5	-20.6	18.5*	-3.8
CCCc1nc(SCC(=O)N2CCc3ccccc3C2)c2ccccc2n1	-19.4	0.5	-5.9	2.2	12.6*	4.5
CCOc1ccc(NC(=O)CC2C(=O)N(C)C(=S)N2CCCc2ccccc2)cc1 (stereo unspecified)	-0.1	4.2	-0.4	0.1	7.0	-7.7
COc1cccc(C(=O)Nc2sc(C(C)C)cc2C(N)=O)c1OC	-6.3	7.4	-2.1	-8.6	-8.8	-2.7
CCOC(=O)/C(C#N)=C/c1cc(C)n(-c2ccccc2)c1C	-8.5	-0.8	4.2	-9.7	2.2	-9.2
O=C(c1ccccc1)c1nn(-c2ccccc2)c(=O)cc1C(F)(F)F	-10.6	-1.3	-3.1	7.0	12.2*	2.7
SMILES	dFosB act	Rpn11 inh	TPT1 inh	ZTA DNA inh	GRIN3A LBD mod	EBNA-1 inhibitor
COc1ccc(NC(=O)C2Cc3c(-c4ccc(NC(C)=O)cc4)ccnc3O2)cn1 (stereo unspecified)	.	-8.7	.	.	.	.
CC(C)NC(=O)N(C)C[C@H]1Oc2ccc(NC(=O)CCC(F)(F)F)cc2C(=O)N([C@H](C)CO)C[C@@H]1C	0.0	1.2	.	.	12.9*	.
CN(C)c1ccc(N/C(N)=N/c2nc(C(F)(F)F)cc(C(F)(F)F)n2)cc1	-12.4	-4.4	-1.3	10.7	-2.2	3.0
COC(=O)c1ccc(COc2ccccc2/C=C(\C#N)C(=O)Nc2c(C)cc(C)cc2C)cc1	-14.1	-4.0	0.8	-3.4	17.1*	3.0
O=C(Nc1nccs1)C1CCN(S(=O)(=O)c2ccc3c(c2)OCCCO3)CC1	-3.1	-10.4	-1.9	-12.1	13.7*	1.1
COc1cc(NC(=O)c2ccc(N)nc2)cc(C(=O)Nc2cccc(C(F)(F)F)c2)c1	-8.8	-11.4	-0.8	5.0	30.1*	4.7
COc1ccc(NC(=O)CSc2nc3n[nH]c(C)c3c(=N)n2-c2ccc(Cl)c(C)c2)cc1OC	44.2*	4.1	1.4	9.8	4.1	-15.3
c1ccc2cc(N3CCCCC3)ccc2c1	-3.5	-6.7	.	.	-8.7	.
O=C(NCc1ccccc1)NC(O)C(Cl)(Cl)Cl (stereo unspecified)	-2.2	4.2	-4.6	-20.8	-1.0	-0.1
CCOc1ccc(NC(=O)Nc2nc3ccc(S(C)(=O)=O)cc3s2)cc1	-9.6	0.4	.	.	30.5*	.
C/C(=C/C(=O)O)C(=O)Nc1cccc(C(F)(F)F)c1	-5.8	4.0	-0.2	7.3	1.2	-2.3
COCCn1cnc2c1c(=O)n(CC(=O)Nc1cc(C)on1)c(=O)n2Cc1ccccc1	-7.9	3.4	-4.9	-26.0	10.9*	0.0
CCCC1S/C(=N/N=C/c2ccc(OC)cc2)N(Cc2ccc(OC)cc2)C1=O (stereo unspecified)	-5.3	3.8	3.7	7.4	1.0	11.2
COc1ccc(NC(=O)NCCC2=CCCCC2)cc1	1.2	0.8	-1.9	-24.1	30.6*	11.8
Cc1ccc(C)c(S(=O)(=O)N2CCN(Cc3cc4c(cc3O)OCO4)CC2)c1	-7.6	-1.5	.	2.7	-1.4	.
O=C(Nc1ccc(-c2nc3ccccc3[nH]2)cc1)c1ccccc1NS(=O)(=O)c1ccc(F)cc1	14.8	7.2	-2.0	10.2	30.4*	16.8
CCN(C(=O)COC(=O)/C=C/c1c(C)nn(Cc2ccc(C)cc2)c1C)C1CCS(=O)(=O)C1 (stereo unspecified)	-0.4	0.1	1.8	2.4	-2.8	-3.7
Nc1nc(SCC(=O)Nc2ccc(OC(F)(F)F)cc2)[nH]c(=O)c1NC(=O)c1ccc(Br)o1	2.1	-1.6	0.9	2.0	16.8*	-13.9
O=Cc1cc2cc3c(cc2nc1Cl)OCCO3	.	.	-3.2	-1.8	-0.6	7.3
O=C(CSc1ccccn1)C12CC3CC(CC(C3)C1)C2	-4.3	0.7	-10.0	9.1	12.5*	11.8
Oc1ccc(Nc2nc(-c3ccc(O)cc3)cs2)cc1	-1.0	0.5	-0.5	-16.6	12.1*	-5.7
COc1cc2c(cc1NC(=O)c1cncc(Br)c1)oc1ccccc12	-1.5	4.6	-0.1	6.4	23.8*	-9.2
